Compounds without any hit were thinned out: in the full panel of roughly 83,000, 20% have a hit.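 Activity criterion: percent growth below 10, measured after cells in 96-well plates were exposed to a single compound concentration for 48 hours.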 A number with no mark means an inactive call. Calls of active or inactive are those of the source.

Consider eight compounds from PubChem BioAssay (NCI).

Some test systems named below: HCT-15 colon; HT29 colon; SNB-75 CNS; SNB-19 CNS; U251 CNS; PC-3 prostate; SK-MEL-5 melanoma; UACC-62 melanoma; LOX IMVI melanoma; SK-MEL-28 melanoma; SK-MEL-2 melanoma; SN12C renal; UO-31 renal; TK-10 renal; ACHN renal; CAKI-1 renal; A498 renal; MOLT-4 leukemia; CCRF-CEM leukemia.
What all share (test): NCI-60 one-dose screen, 48 h (100 = growth as untreated, 0 = no growth, -100 = all killed)
Common to all, as to settings: 10 µM unless noted

`O=S(=O)(O)CCl`: the growth in the assay on HCT-15 colon is 96.3%; in the assay with HT29 colon it was 95.9%; in the assay with SNB-75 CNS, 86.1%; with SNB-19 CNS, 106%; in the assay on U251 CNS, 97.1%; in the assay on PC-3 prostate, 91.6%. Further, the growth in the assay on SK-MEL-5 melanoma is 103%; in the assay on UACC-62 melanoma, 100%; with LOX IMVI melanoma, 86.8%; with SK-MEL-28 melanoma, 102%; with SK-MEL-2 melanoma, 104%; in the assay with SN12C renal it was 98.8%. The growth was 91.6% in the assay with UO-31 renal; 92% with TK-10 renal; 103% in the assay with ACHN renal; 103% with CAKI-1 renal; 111% with A498 renal; 99.4% with MOLT-4 leukemia.

Consider `COc1cc(NCCN=C(N)NC(N)=NC(C)C)c2ncccc2c1`, for which the growth is 100% in the assay with HCT-15 colon; 61.2% in the assay on HT29 colon; 63.8% with SNB-75 CNS; 84% in the assay with SNB-19 CNS; 79.7% in the assay with U251 CNS; 73.4% in the assay with PC-3 prostate. Also, the growth was 37.2% in the assay with SK-MEL-5 melanoma; 102% with UACC-62 melanoma; 89.2% with LOX IMVI melanoma; 86.1% in the assay on SK-MEL-28 melanoma; -14.2% (active) with SK-MEL-2 melanoma; 74.8% with SN12C renal. Further, the growth with UO-31 renal is 81.7%; in the assay with TK-10 renal it was 110%; with ACHN renal, 94.1%; in the assay on CAKI-1 renal it was 95.3%; in the assay on A498 renal, 91.2%; with MOLT-4 leukemia it was 67.5%.

As for `COc1ccc(/C=C\c2cc(OC)c(OC)c(OC)c2)c(NS(=O)(=O)c2ccc(C(C)(C)C)cc2)c1O`, the growth with HCT-15 colon is 15.5%; with HT29 colon it was 33%; with SNB-75 CNS, 31.9%; in the assay on SNB-19 CNS, 46.1%; in the assay on U251 CNS, 24.3%; in the assay with PC-3 prostate, 34.5%. The growth in the assay with SK-MEL-5 melanoma was -19.2% (active); with UACC-62 melanoma it was 39.1%; with LOX IMVI melanoma, 17%; in the assay with SK-MEL-28 melanoma it was 53.7%; in the assay on SK-MEL-2 melanoma it was -2.03% (active); in the assay with SN12C renal it was 29.5%. Further, the growth was 52.3% in the assay with UO-31 renal; 50.8% in the assay on TK-10 renal; 25.2% in the assay on ACHN renal; 24.4% in the assay on CAKI-1 renal; 20.6% with CCRF-CEM leukemia; 21.8% with MOLT-4 leukemia.

In the case of `COc1cc2nc(N3CCC[C@@H](NC4=CC(=O)c5ccccc5C4=O)C3)nc(N)c2cc1OC`, the growth in the assay with HCT-15 colon is -67.2% (active); in the assay on HT29 colon, -59.8% (active); in the assay on SNB-75 CNS, -92.3% (active); with SNB-19 CNS, -49.7% (active); in the assay with U251 CNS it was -89.3% (active); with PC-3 prostate it was 23%. The growth with SK-MEL-5 melanoma was 94%; in the assay with UACC-62 melanoma, 87.8%; with LOX IMVI melanoma, -65.3% (active); in the assay with SK-MEL-28 melanoma it was 109%; in the assay with SK-MEL-2 melanoma, 109%; in the assay on SN12C renal it was 95.9%. Besides, the growth is 46% in the assay on UO-31 renal; -49.3% (active) in the assay with TK-10 renal; 72% in the assay on ACHN renal; 64.9% in the assay with CAKI-1 renal; 107% in the assay with A498 renal; -37.1% (active) in the assay on MOLT-4 leukemia.

For the compound `Nc1c(C(=O)Nc2cccc(C(F)(F)F)c2)sc2nc3c(cc12)C(O)CCC3` (stereo not given), the growth with HCT-15 colon is 36.7%; in the assay on HT29 colon it was 17.7%; with SNB-75 CNS, -6.78% (active); in the assay on SNB-19 CNS it was 86.8%; with U251 CNS it was 16.8%; in the assay with PC-3 prostate it was 23.4%. Further, the growth with SK-MEL-5 melanoma was 25.7%; with UACC-62 melanoma, 41.4%; with LOX IMVI melanoma, 47.8%; with SK-MEL-28 melanoma, 49%; in the assay with SK-MEL-2 melanoma, 30.7%; with SN12C renal it was 51.5%. Moreover, the growth with UO-31 renal was 49.9%; in the assay on TK-10 renal, 54.6%; in the assay on ACHN renal, 54.6%; in the assay with CAKI-1 renal it was 30.1%; in the assay on A498 renal, -2.02% (active); in the assay on CCRF-CEM leukemia, 14.5%. For the same compound, the growth in the assay on MOLT-4 leukemia was 24.7%.

On to `CCCCCC(=O)OCc1ccccc1`, for which the growth is 94.6% with HCT-15 colon; 106% in the assay on HT29 colon; 90.3% in the assay on SNB-75 CNS; 105% in the assay with SNB-19 CNS; 103% in the assay on U251 CNS; 104% in the assay on PC-3 prostate. Also, the growth in the assay on SK-MEL-5 melanoma was 104%; in the assay on UACC-62 melanoma, 103%; in the assay with LOX IMVI melanoma, 96.8%; with SK-MEL-28 melanoma, 113%; with SK-MEL-2 melanoma it was 92.7%; in the assay on SN12C renal it was 98.1%. Also, the growth with UO-31 renal was 82.7%; with TK-10 renal, 99.7%; in the assay with ACHN renal, 98.1%; with CAKI-1 renal, 96.5%; in the assay on A498 renal, 114%; with MOLT-4 leukemia, 86.3%.

In the case of `COc1ccc(C2CC(c3cccs3)=NN2c2ccc(S(=O)(=O)NC(=O)NCc3cccc(OC)c3)cc2)cc1` (stereo not given), the growth in the assay on HCT-15 colon was 102%; with HT29 colon it was 120%; with SNB-75 CNS, 99.9%; in the assay on SNB-19 CNS, 103%; in the assay on U251 CNS it was 98.1%; with PC-3 prostate it was 96.3%. Also, the growth was 50% in the assay with SK-MEL-5 melanoma; 31% in the assay with UACC-62 melanoma; 96.8% with LOX IMVI melanoma; 48.3% in the assay on SK-MEL-28 melanoma; 57.6% in the assay on SK-MEL-2 melanoma; 112% in the assay with SN12C renal. For the same compound, the growth with UO-31 renal is 87.2%; in the assay on TK-10 renal, 96%; with ACHN renal, 93.2%; with CAKI-1 renal, 94.7%; in the assay with A498 renal, 102%; with MOLT-4 leukemia, 94.7%.

Consider `COc1cc(NCCCN=C(N)NC(N)=NC(C)C)c2ncccc2c1`, for which the growth in the assay with HCT-15 colon is 89.8%; with HT29 colon, 58.9%; with SNB-75 CNS it was 75.3%; in the assay with SNB-19 CNS it was 77.7%; in the assay with U251 CNS, 70.8%; in the assay with PC-3 prostate it was 45%. The growth with SK-MEL-5 melanoma was 27%; in the assay with UACC-62 melanoma, 90.1%; in the assay with LOX IMVI melanoma, 80.8%; in the assay with SK-MEL-28 melanoma, 84.4%; in the assay on SK-MEL-2 melanoma, 16.2%; in the assay with SN12C renal it was 38.1%. Moreover, the growth is 69.1% with UO-31 renal; 107% with TK-10 renal; 94% in the assay with ACHN renal; 94.7% in the assay on CAKI-1 renal; 120% in the assay on A498 renal; 57.7% with MOLT-4 leukemia.
